# Experimental data from PubChem BioAssay AID493201 (National Center for Advancing Translational Sciences (NCATS), 2011).
# Results filed as inconclusive are left out. A call without a number means that no potency is given here. The source made the active and inactive calls. The call rests on the fitted dose curve; in most records, active means well fitted activation curve with a large enough effect; inconclusive means small, poorly fitted or top-dose-only effect; inactive means no such curve, though single readings can be large or run the other way.
# Assay: qHTS Assay for Identifying a Potential Treatment of Ataxia-Telangiectasia: Secondary assay (no NCS) hit validation;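 further: phosphorylated KAP1 signal as a proxy for ATM-like kinase activity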
# Settings: A-T patient fibroblasts, AlphaLISA, no DNA damage added, 90 min; series mostly up to 76.9 µM
# Procedure, shortened: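 hTERT-immortalized A-T patient fibroblasts (F2112), 500 cells/well, exposed to compounds at up to 76.7 uM final without NCS at 37C. KAP-1 phosphorylation measured by AlphaLISA after lysis and 6 h detection at 25C.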
# Potency means the concentration at half of the fitted maximal effect.
row,Structure (SMILES),Potency
1,COC(=O)CCc1c(C)c(C(=O)c2cc(OC)c(OC)c(OC)c2)c2ccccn12,inactive
2,CC(C)Nc1nc(Oc2ccc(=O)n(-c3ccccc3)n2)nc(N(C)C)n1,inactive
3,CC(C)(C)NC(=O)c1cccc2c1-c1ccccc1C2=O,inactive
4,COc1ccccc1N1CCN(C(=O)c2cc(=O)c3c(C)cc(C)cc3o2)CC1,inactive
5,CC(C)(CO)NC(=O)c1ccc2c(c1)C(=O)c1ccccc1-2,inactive
6,Cc1ccc(-c2noc(CCC(=O)NC3CCN(Cc4ccccc4)CC3)n2)cc1,inactive
7,COc1ccc(C(CNC(=O)C(Cc2ccccc2)NC(N)=O)N(C)C)cc1 (stereo not given),inactive
8,CCCc1ccc(S(=O)(=O)Nc2ccc(C)c(NS(C)(=O)=O)c2)cc1,inactive
9,C/C=C\C=C/C(=O)Nc1cccc(C2=NOC3(C2)C[C@@H](C(N)=O)N(C(=O)COc2ccc(Cl)cc2)C3)c1 (stereo not given in full),inactive
10,Cc1cc(C)c2c(Cn3ccnc3)cc(=O)oc2c1,inactive
11,O=C(O)c1ccc(-c2nc3ccccc3s2)o1,inactive
12,Cc1ccnc(NC(=O)c2ccccc2NC(=O)c2ccccc2)c1,inactive
13,N#Cc1c2c(c(-n3cnc4ccccc43)n3c1nc1ccccc13)CCC2,inactive
14,CCc1ccc(NC(=O)N[C@H](C(=O)O)C(C)CC)cc1 (stereo not given in full),inactive
15,Cc1ccccc1S(=O)(=O)Oc1ccc2ccc(O)cc2c1,inactive
16,COc1ccc(CCNC2=NCCS2)cc1OC,inactive
17,CCc1nnc2n1N=C(c1cccc([N+](=O)[O-])c1)CS2,51.9 µM (active)
18,Oc1ccc(-c2nccc(-c3ccc(F)cc3)n2)cc1,5.82 µM (active)

row,Structure (SMILES),Potency
1,CCOC(=O)Cn1c(-c2ccccc2)cc(SC)c(C#N)c1=O,inactive
2,O=C(Nc1ccc(N2CCCC2)cc1)c1ccc(Cl)cc1Cl,inactive
3,OC(CN1CCCCC1)Cn1c2ccc(Cl)cc2c2cc(Cl)ccc21 (stereo not given),inactive
4,Cc1ccc(C(=O)c2c(C)oc3c2C(=O)C(=O)c2ccccc2-3)cc1,inactive
5,CC1(C)CC2(CCO1)OC(=O)CC2C(=O)Nc1c(Cl)cccc1Cl (stereo not given),inactive
6,O=C(CCC(=O)c1ccc(F)cc1)Nc1cccc(Br)c1,inactive
7,CCOc1ccccc1CNC(=O)Cn1c(=O)oc2ccccc21,32.8 µM (active)
8,NC(=O)c1cc2ccccc2o/c1=N/NC(=O)c1cccc(F)c1,inactive
9,CNC(=S)N(CCO)Cc1cc2cc3c(cc2[nH]c1=O)OCCO3,inactive
10,CCOc1cccc(/C=C/c2ccc3cccc(O)c3n2)c1OC,inactive
11,CS(=O)(=O)c1ccc(-c2csc(-c3cccnc3)n2)cc1,inactive
12,CCOC(=O)C1CCN(C(=O)c2cc3cc(Cl)ccc3[nH]2)CC1,inactive
13,CCC[C@H]1CCCC/C=C\CCCC(=O)OCCN1C(=O)OC(C)(C)C,inactive
14,N#Cc1c(-c2ccccc2)cc(-c2ccccc2)[nH]c1=O,inactive
15,CC(C)CN(CC(C)C)C(=O)c1cc2c(=O)n3ccccc3nc2s1,inactive
16,Fc1ccc(C2=NOC(c3nnc(-c4ccccc4)o3)C2)cc1 (stereo not given),inactive
17,CCCCn1c2c(c(=N)c3ccccc31)CCC2,inactive
